Screening data (PubChem)
An excerpt weighted towards active compounds, which were near 5.8% of everything screened.
KB-3-1 tox = kills parental KB-3-1 adenocarcinoma cells. KB-3-1 viability, CellTiter-Glo ATP luminescence, 72 h. Potency, µM (series often up to 46.1 µM), hits mostly cytotoxic. hit rate 1.4% among 400,000; note: % is set by controls: 0 for no effect and ±100 for the full control effect; nearly all actives have a fitted effect of over 60% in size
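72 h, 37 °C compound treatment of KB-3-1 parental cells; CellTiter-Glo added, 10 min, luminescence read. Data corrected against DMSO-only plates and normalized before curve fitting.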
KB-V1 MDR tox = KB-V1 MDR subline cytotoxicity | KB-V1 MDR cells viability, CellTiter-Glo, 72 h | Potency, µM (doses to about 46.1 µM), most hits filed as cytotoxic | hit rate 3.4% among 400,000 | AID 1347076; note: % is set by controls: 0 for no effect and ±100 for the full control effect; nearly all actives have a fitted effect of over 60% in size
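KB-V1 cells (P-gp-expressing MDR subline of KB-3-1) in phenol-red-free DMEM with 10% FBS were exposed to library compounds over a concentration series for 72 h at 37 degrees C. Viability read by CellTiter-Glo luminescence; concentration-effect curves fitted after normalization.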
PINK1 modulator = PINK1 expression modulation; PINK1 immunofluorescence, high-content cytometry, 24 h; Potency, µM (highest dose often 76.6 µM), for inactives: at the highest dose activation (PINK1 increase), hits mostly activators; hit rate 0.2% among 410,000; active = well fitted activation curve with a large enough effect; inconclusive = small, poorly fitted or top-dose-only effect; cell line not stated here; note: % of control where 0% means no effect; nearly all actives have a fitted effect of over 65% in size
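PINK1 protein level read as immunofluorescence by microplate cytometer in a fixed, stained stable cell line after 24 h exposure to five compound concentrations, with CCCP as control.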
12-LOX inh = inhibitors of human 12S-lipoxygenase ALOX12; P18054; purified 12hLO, xylenol orange hydroperoxide absorbance; Potency, µM (doses to about 108 µM), for inactives: at the top dose activity change, negative = inhibition, actives largely listed as inhibitors; hit rate 1.1% among 580,000; AID 1671190; note: % is set by controls: 0 for no effect and ±100 for the full control effect
Target sequence (P18054 whole entry, looked up): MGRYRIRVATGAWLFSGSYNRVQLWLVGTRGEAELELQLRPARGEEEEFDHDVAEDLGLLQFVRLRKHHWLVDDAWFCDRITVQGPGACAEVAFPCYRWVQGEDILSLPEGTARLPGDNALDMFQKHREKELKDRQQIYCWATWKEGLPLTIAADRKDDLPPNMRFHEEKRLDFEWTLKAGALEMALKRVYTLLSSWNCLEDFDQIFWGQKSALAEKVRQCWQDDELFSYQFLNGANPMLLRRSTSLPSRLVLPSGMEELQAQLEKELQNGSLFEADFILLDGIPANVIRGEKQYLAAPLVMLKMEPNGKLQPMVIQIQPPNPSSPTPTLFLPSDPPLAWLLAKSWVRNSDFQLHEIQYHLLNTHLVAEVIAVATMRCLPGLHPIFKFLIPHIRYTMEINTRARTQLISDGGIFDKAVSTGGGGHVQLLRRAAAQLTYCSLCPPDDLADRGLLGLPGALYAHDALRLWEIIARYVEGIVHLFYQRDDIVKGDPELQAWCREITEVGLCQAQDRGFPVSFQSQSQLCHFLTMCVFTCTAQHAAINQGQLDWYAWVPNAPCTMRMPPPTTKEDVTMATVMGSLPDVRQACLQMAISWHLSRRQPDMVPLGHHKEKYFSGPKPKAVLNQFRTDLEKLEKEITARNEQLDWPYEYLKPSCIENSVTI
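Purified human 12hLO (150 nM final) in 25 mM Hepes, 0.01% Triton X-100, pH 7.0 was preincubated 15 min at room temperature with compound. Then 40 uM arachidonic acid was added, 30 min. Hydroperoxide was read by Fe-XO absorbance ratio 573/405 nm.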
MCF10A rereplic = induces DNA re-replication in MCF 10a normal breast cells; MCF 10A DNA re-replication, Hoechst nuclear intensity, 48 h; Potency, µM (series often up to 46.1 µM), for the others: at the top dose activity, positive = re-replication, actives largely listed as activators; hit rate 2.9% among 350,000; AID 624296; note: % of control where 0% means no effect; nearly all actives have a fitted effect of over 50% in size
SW480 rerep = DNA re-replication induction in SW480 cells; SW480 DNA re-replication, Hoechst DNA content imaging, 48 h; Potency, µM (top dose mostly 46.1 µM), without a hit: top-dose re-replication activation, actives largely listed as activators; hit rate 1.8% among 340,000; AID 624297; note: % of control where 0% means no effect; nearly all actives have a fitted effect of over 55% in size
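SW480 cells exposed to compounds for 48 hr at 37 C, 5% CO2, then Hoechst-stained 40 min. Nuclear DNA content imaged by fluorescence scanning (405 nm excitation, 500-530 nm emission); re-replication scored as increased high-intensity nuclei.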
* = called active by the depositor; i = inactive; ? = inconclusive; . = no result shown; ! = not active in a repeat; [ ] = another dose, or the depositor's remark. Unless noted, calls come from the whole dose curve; as a rule, active = well fitted curve in the direction sought with a large enough effect; inconclusive = small, poorly fitted or top-dose-only effect, or another doubt; inactive = no such curve, though single readings can be large; an effect the other way counts as inactive or inconclusive. Potency is the fitted concentration of half-maximal effect.

SMILES	KB-3-1 tox	KB-V1 MDR tox	PINK1 modulator	12-LOX inh	MCF10A rereplic	SW480 rerep
Cn1c(C(=O)N2CCN(c3cccc(C(F)(F)F)c3)CC2)cc2sccc21	i	i	7%[38.3 µM]	-33%	?	23µM*
COc1ccc([N+](=O)[O-])cc1NC(=O)C(C)NNC(=O)c1cccc([N+](=O)[O-])c1 (stereo unspecified)	i	18µM*	0%	12%	11%	-4%
COc1ccc(/C=N/OCC(=O)NC(c2ccccc2)c2ccccc2)cc1OC	?	2.3µM*	1%	-2%	21%	0%
COc1ccc2c(C)c(CCC(=O)N3CCN(Cc4ccccc4)CC3)c(=O)oc2c1	.	.	.	-2%	.	.
CC1(C)Cc2c(c(N3CCOCC3)nc3sc(C(=O)Nc4ccc(Cl)cc4)c(N)c23)CO1	16µM*!	?	11%	2.8µM*!	?	20%
COc1ccccc1CC(=O)N1CCC2(CC1)NC(=O)N(c1cccc(F)c1)N2	.	.	.	1.8µM*	.	.
COc1ccccc1C(=O)COC(=O)c1cc(S(N)(=O)=O)ccc1F	.	.	.	2%	.	.
CC(C)(CNC(=O)C(C)(C)C)CNC(=O)C(C)(C)C	.	.	.	-7%	.	.
COc1cc(OC)c(NS(=O)(=O)c2ccc3c(c2)NC(=O)CO3)cc1Cl	i	i	-1%	-10%	17%	-6%
COc1ccc(NC(=O)CCS(=O)(=O)c2nc(-c3ccc4c(c3)OCO4)cc(C(F)(F)F)n2)cc1	.	.	4%	-24%	.	.
Nc1nc(Br)c2ccccc2c1-c1ccccc1	i	i	5%	1%	22µM*	?
Cc1ccc(-n2nnnc2SCc2nnc(-c3ccccc3Br)o2)c(C)c1	i	10µM*	1%[38.3 µM]	4%	-2%	2%
O=C(O)c1ccc(N/N=C/c2ccc(-c3cc(Cl)ccc3Cl)o2)cc1	i	?	?	-24%	2.1µM*	12µM*
C=CCc1c(C)nc(C)nc1N/N=C/c1ccccc1O	i	7.3µM*	1%	19%	19%	12µM*
Fc1ccccc1CSc1nnc(-c2cccnc2)o1	i	i	1%	5%	10%	-6%
Cc1cc(C#Cc2c(-c3ccccc3)n(C)c3ccccc23)ccc1F	i	i	2%	2%	8.2µM*	-11%
N#CCCn1cc(/C=N/O)c(-c2ccc(-c3ccccc3)cc2)n1	?	i	1%	-23%	13µM*	?
CCC(C)NC(=O)CCN(CC)C(=O)c1cc(C)oc1C (stereo unspecified)	.	.	.	21%	.	.
CCCCCn1c(COc2ccccc2Cl)n[nH]c1=S	.	.	.	28µM*	.	.
O=C(NCCOc1ccccc1)c1cc2ccccc2oc1=O	.	.	.	18%	.	.
CC(C)=CCC/C(C)=C/CNCC(O)CN1CCOCC1 (stereo unspecified)	.	.	.	0.63µM*	.	.
Cc1cccc(N2CCN(C(=O)Cn3ncc4c5ccccc5n(C)c4c3=O)CC2)c1C	i	i	10%	-13%	.	.
O=c1c(-c2ccco2)nc2ccccc2n1/C=C(/c1ccc(C(F)(F)F)cc1)n1c(=O)[nH]c2ccccc21	.	.	.	16µM*	.	.
O=C(Nc1ccc(S(=O)(=O)N2CCOCC2)cc1)c1cccs1	i	i	3%	0%	11%	11%
COc1cc(OC)cc(-c2nc3ccccc3c(=O)n2OC(=O)c2ccccc2C)c1	i	?	8%	-11%	16µM*	0%
SMILES	KB-3-1 tox	KB-V1 MDR tox	PINK1 modulator	12-LOX inh	MCF10A rereplic	SW480 rerep
CCNC(=S)N=Nc1c(O)[nH]c2ccc(C(C)C)cc12	i	3.7µM*	2%	11%	18%	-2%
Cc1nn(CCc2n[nH]c(=S)n2C2CCCCC2)c(C)c1Br	i	i	-3%[38.3 µM]	22µM*	19%	1%
O=C(Oc1ccccc1/C=C\C(=O)c1cc2ccccc2o1)c1ccccc1	i	i	-2%	-10%	?	?
Cc1ccc(/C=C/C(=O)O)c(C)c1	.	.	.	12%	.	.
O=C(CCSc1nnc2scc(-c3ccccc3)n12)Nc1nc(-c2ccccc2)ns1	i	10µM*	8%	?	2%	-3%
Cc1nnc2n(c1=O)C(CS(=O)(=O)c1ccccc1)CS2 (stereo unspecified)	i	i	2%	0%	0%	-9%
Cc1cccc(Nc2cnn(C34CC5CC(CC(CC(=O)O)(C5)C3)C4)c(=O)c2Cl)c1	i	i	.	0%	-22%	-13%
O=C1N(CCCCN2C(=O)C3(OCCO3)c3ccccc32)c2ccccc2C12OCCO2	i	i	-2%	16%	5%	-1%
CCn1c(SCC(=O)Nc2ccc(Cl)cn2)nc2ccccc21	.	.	.	-7%	.	.
COc1ccc(N2CCN(C(=O)CCNS(=O)(=O)c3ccc(C)cc3)CC2)cc1	i	i	0%	-15%	0%	-13%
O=S(=O)(c1ccccc1)N(C1=NCCS1)S(=O)(=O)c1ccccc1	i	21µM*	14%[38.3 µM]	-3%	13%	0%
COc1cc(OC)c(/C=C/c2c3ccccc3cc[n+]2C)c(OC)c1	?	i	?	.	.	.
O=C1NC[C@H](Cc2ccccc2)N(C[C@H]2CCCN2C[C@H](Cc2ccc(O)cc2)N2C[C@H](Cc3ccc(O)cc3)N(CC3CCCCCC3)C(=O)C2=O)C1=O	i	i	2%	16µM*	2%	6%
COc1cccc(NC(=O)[C@H](C(C)C)n2nnc3ccccc3c2=O)c1	.	.	.	-4%	.	.
CC(C)(C)c1ccc(S(=O)(=O)/N=C2\C=C(NS(=O)(=O)c3ccccc3)C(=O)c3ccccc32)cc1	i	i	5%	25µM*	-17%	?
CCC(C)c1ccc(NC(=S)NCc2ccccc2OC)cc1 (stereo unspecified)	i	?	17%	?	18µM*	11%
C[C@H](CO)N1C[C@H](C)[C@@H](CN(C)Cc2ccncc2)Oc2c(NC(=O)Cc3ccccc3)cccc2C1=O	16µM*	i	2%	1%	1%	?
CCSc1nc(-c2ccc(OC)cc2)n(-c2nc3ccccc3s2)n1	i	12µM*	12%[38.3 µM]	-17%	14%	5%
CCOC(=O)C1=C(C)N(C)C(=O)NC1c1cccc(Cl)c1Cl (stereo unspecified)	.	.	.	1%	.	.
Cc1ccc(-c2nc(CS(=O)(=O)Cc3cccc(F)c3)co2)cc1	.	.	.	70%	.	.
CSc1nc2[nH]c(=O)n(O)c(=O)c2n1Cc1ccccc1	?	i	?	-16%	?	2.3µM*
Cc1noc(C)c1[S+](=O)([O-])N1CCC2OCCN(Cc3ccccc3)C(=O)C2C1 (stereo unspecified)	.	.	.	100µM*	.	.
CNc1snc(C)c1C(=O)OCC(=O)Nc1ccc(C)cc1F	i	12µM*	2%	-1%	?	-5%
COc1ccc(C2=Nn3c(nnc3-c3ccc(OC)cc3)SC2)cc1	0.65µM*	1.3µM*	2%[38.3 µM]	-7%	0.92µM*	1.8µM*
CCN1CCN(Cc2nc3c(c(=O)[nH]c(=O)n3C)n2CCCc2ccccc2)CC1	.	.	.	-13%	.	.
CCCn1c(=N)c(C(=O)NC2CCCCC2)cc2c(=O)n3cc(C)ccc3nc21	i	i	3%	-21%	.	.
O=C(CN1CCCC1)N1CCCc2c1c(=O)oc1ccc(OCc3ccccc3)cc21	i	18µM*	-19%[38.3 µM]	-9%	5%	?
